From PubChem BioAssay (NCATS)
Records with an inconclusive call do not appear. Entries that show only a call come without a potency. Active and inactive are the calls of the source. Unless noted, calls come from the whole dose curve; as a rule, active = well fitted curve in the direction sought with a large enough effect; inconclusive = small, poorly fitted or top-dose-only effect, or another doubt; inactive = no such curve, though single readings can be large; an effect the other way counts as inactive or inconclusive.

Tests used:
[1] = biological target: Mitogen-activated protein kinase 10 (Mus musculus) (UniProt Q61831); experiment: JNK3 AlphaScreen Assay (AID 530; active = well fitted curve in either direction with a large enough effect, not every such curve was filed as active;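 note: kinase came from lysate of stimulated human HepG2 cells; signal reports phosphorylation of biotinylated GST-cJun 1-79 at Ser73 with 10 µM ATP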)
Summary of the method: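 Compound titrations were preincubated 15 minutes at room temperature with substrate, antibody and pre-activated JNK3-containing HepG2 lysate. Reactions were started with 10 uM ATP and stopped with EDTA-containing bead buffer for AlphaScreen detection.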

AA1029 = experiment: qHTS profiling for inhibitors of Plasmodium falciparum proliferation (AID 504749); note: nearly all actives have a fitted effect of over 60% in size; note: potency is the fitted concentration of half-maximal effect; details: P. falciparum in erythrocytes, SYBR Green DNA, 72 h; series mostly up to 28.7 µM
Summary of the method: (§1)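 Infected RBCs, 0.3% parasitemia/2.5% Hct final; cpd 72 h, 37 C, 5% CO2; lysis buffer with saponin/triton/SYBR Green I, o/n RT dark; FI 485/535; norm. to artemisinin (0.29 uM) and DMSO.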

CP211 = experiment: as above; details: P. falciparum in erythrocytes, SYBR Green DNA, 72 h; series mostly up to 28.7 µM
Summary of the method: as §1

CP260 = experiment: as above; details: P. falciparum in erythrocytes, SYBR Green DNA, 72 h; series mostly up to 28.7 µM
Summary of the method: as §1

CP286 = experiment: as above; details: P. falciparum in erythrocytes, SYBR Green DNA, 72 h; series mostly up to 28.7 µM
Summary of the method: as §1

DIV14 = experiment: as above; details: P. falciparum in erythrocytes, SYBR Green DNA, 72 h; series mostly up to 28.7 µM
Summary of the method: as §1

DIV17 = experiment: as above; details: P. falciparum in erythrocytes, SYBR Green DNA, 72 h; series mostly up to 28.7 µM
Summary of the method: as §1

ICS = experiment: as above; details: P. falciparum in erythrocytes, SYBR Green DNA, 72 h; series mostly up to 28.7 µM
Summary of the method: as §1

JCK = experiment: as above; details: P. falciparum in erythrocytes, SYBR Green DNA, 72 h; series mostly up to 28.7 µM
Summary of the method: as §1

N140 = experiment: as above; details: P. falciparum in erythrocytes, SYBR Green DNA, 72 h; series mostly up to 28.7 µM
Summary of the method: as §1

PC15 = experiment: as above; details: P. falciparum in erythrocytes, SYBR Green DNA, 72 h; series mostly up to 28.7 µM
Summary of the method: as §1

TAB165 = experiment: as above; details: P. falciparum in erythrocytes, SYBR Green DNA, 72 h; series mostly up to 28.7 µM
Summary of the method: as §1

[2] = Confirmation and Secondary Assay for Modulators of Hemoglobin Beta Chain Splicing at IVS2 654 locus (AID 910);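 note: HeLa cells stably carrying EGFP split by mutant beta-globin IVS2-654 intron; per-well total GFP intensity by laser scanning cytometry after 2-day treatment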
Summary of the method: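 Readout: per-well total peak green fluorescence (488 nm ex, 500–520 nm em) from objects 5–250 µm, reflecting correct splicing of an EGFP-654 reporter. Compounds were applied for 2 days at 37 °C to overnight-plated HeLa EGFP-654 cells; controls were DMSO and 500 nM IVS2-654 PNA.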

[3] = Confirmation and Secondary Assay for Modulators of Hemoglobin Beta Chain Splicing at IVS2 705 locus (AID 930);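 note: HeLa cells stably expressing the EGFP-705 splicing reporter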
Summary of the method: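 HeLa cells stably carrying EGFP interrupted by mutant beta-globin IVS2-705 intron (CMV-driven) were seeded at 500 cells/well, treated next day with compound for 2 days at 37C; corrected splicing restores EGFP, read as total peak GFP intensity per well.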

CP266 = experiment: qHTS profiling for inhibitors of Plasmodium falciparum proliferation (AID 504749); note: nearly all actives have a fitted effect of over 60% in size; note: potency is the fitted concentration of half-maximal effect; details: P. falciparum in erythrocytes, SYBR Green DNA, 72 h; series mostly up to 28.7 µM
Summary of the method: as §1

[4] = Validation of Assay for Modulators of Lamin A Splicing (AID 1459; active = well fitted curve in the direction sought with a large enough effect in the signal ratio; the % refers to the signal ratio;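 note: cells exposed to compound for two days before reading; ratio rise marks activators and ratio drop marks inhibitors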)
Summary of the method: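 Splicing correction read as GFP (500-530 nm) over DsRed2 (575-640 nm) object intensity after 48 h compound exposure of reporter HeLa S3 clones (600 cells/well, 2% FBS medium); ancitabine and cycloheximide titrations, 0.5% DMSO as vehicle.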

[5] = biological target: DNA repair nuclease/redox regulator APEX1 (Homo sapiens) (UniProt P27695); experiment: qHTS Validation Assay for Inhibitors of the Human Apurinic/apyrimidinic Endonuclease 1 (APE1) (AID 1705; note: potency is the fitted concentration of half-maximal effect)
Summary of the method: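 Activity read as rising fluorescence (598 nm emission, 525 nm excitation) from incision of a TAMRA/BHQ-2 duplex carrying a THF abasic site (50 nM). Compound and enzyme sat 15 min at RT before substrate start; signal change between first and third 60-s reads.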

[6] = Counterscreen for APE1 Inhibitors: Fluorescent Dye Displacement Validation Assay (AID 1707)
Summary of the method: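 Assay buffer: Tris-HCl pH7.5 with 50mM NaCl, 2 mM MgCl2, 0.01% Tween-20. Dye 250 nM, duplex 50 nM final. Readout: decrease in ThO endpoint fluorescence, 480 nm excitation, 540 nm emission.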

[7] = biological target: Endonuclease 4 (Escherichia coli (strain K12)) (UniProt P0A6C1); experiment: Counterscreen for APE1 Inhibitors: qHTS Validation Assay for Inhibitors of Endonuclease IV (AID 1708)
Summary of the method: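 qHTS concentration-response format; LOPAC1280 tested under APE1-screen conditions. 2 nM enzyme, 15 min compound preincubation at RT, then 50 nM TAMRA/BHQ-2 abasic substrate; kinetic fluorescence read, three reads at 60 s intervals.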

[8] = qHTS for differential inhibitors of proliferation of Plasmodium falciparum line Dd2 (AID 1882); details: Potency: Plasmodium falciparum Dd2 proliferation inhibition; note: nearly all actives have a fitted effect of over 65% in size
Summary of the method: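 Dd2-infected erythrocytes (0.3% parasitemia, 2.5% hematocrit final) incubated with compound 72 h at 37 C, 5% CO2; lysed with saponin/Triton buffer containing SYBR Green I, incubated overnight in the dark, then read by fluorescence (485/535 nm). Normalized to 0.29 uM artemisinin and DMSO.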

Chain of DNA repair nuclease/redox regulator APEX1 (Homo sapiens) (P27695 whole entry, looked up): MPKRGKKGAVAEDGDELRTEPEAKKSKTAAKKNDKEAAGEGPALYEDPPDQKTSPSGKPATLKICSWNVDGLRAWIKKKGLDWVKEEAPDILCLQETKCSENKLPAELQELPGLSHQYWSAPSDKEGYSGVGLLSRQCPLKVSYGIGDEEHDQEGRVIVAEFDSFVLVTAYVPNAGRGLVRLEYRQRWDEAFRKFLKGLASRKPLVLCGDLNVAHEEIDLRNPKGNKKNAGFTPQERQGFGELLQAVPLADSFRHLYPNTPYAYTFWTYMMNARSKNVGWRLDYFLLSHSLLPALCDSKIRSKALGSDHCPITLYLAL

C[C@@]12C(=O)OC(=O)[C@]1(C)[C@H]1CC[C@@H]2O1
outcome [1]: inactive
Potency (AA1029): 3.16 µM (active)
Potency (CP211): 5.1 µM (active)
Potency (CP260): 0.631 µM (active)
Potency (CP286): 2.82 µM (active)
Potency (DIV14): 1.14 µM (active)
Potency (DIV17): 2.03 µM (active)
Potency (ICS): 3.98 µM (active)
Potency (JCK): 3.98 µM (active)
Potency (N140): 4.47 µM (active)
Potency (PC15): 3.98 µM (active)
Potency (TAB165): 2 µM (active)

COC1=C(OC)C(=O)C(C/C=C(\C)CC/C=C(\C)CC/C=C(\C)CC/C=C(/C)CC/C=C(\C)CC/C=C(\C)CC/C=C(\C)CC/C=C(\C)CC/C=C(\C)CCC=C(C)C)=C(C)C1=O
outcome [2]: inactive
outcome [3]: inactive

CC(/C=C1\SC(=S)N(CC(=O)O)C1=O)=C\c1ccccc1
Potency (AA1029): inactive
Potency (CP211): inactive
Potency (CP260): inactive
Potency (CP266): inactive
Potency (CP286): inactive
Potency (DIV14): inactive
Potency (DIV17): inactive
Potency (ICS): inactive
Potency (JCK): inactive
Potency (N140): inactive
Potency (PC15): inactive
Potency (TAB165): inactive

C=C1CCC2[C@](C)(CO)C(O)CC[C@]2(C)C1C/C=C1/C(=O)OCC1O (stereo not given in full)
outcome [2]: inactive
outcome [3]: inactive
Potency (CP266): inactive

C[C@H]1CC2[C@@H]3CCC4=CC(=O)C=C[C@]4(C)[C@@]3(F)[C@@H](O)C[C@]2(C)[C@@]1(O)C(=O)CO (stereo not given in full)
outcome [4]: inactive
Potency [5]: 39.8 µM (active)
Potency [6]: inactive
outcome [7]: inactive
Potency [8]: inactive

CN(CCOc1ccc(C[C@H](Nc2ccccc2C(=O)c2ccccc2)C(=O)O)cc1)c1ccccn1
outcome [1]: inactive
outcome [4]: inactive
Potency [5]: inactive
Potency [6]: inactive
outcome [7]: inactive
Potency [8]: inactive
